# In the library only some 1.9% were active in any assay of this set; here they are far more common.
# a7 integrin act = qHTS for Activators of Integrin-Mediated Alleviation for Muscular Dystrophy; Potency, µM (doses to about 38.3 µM), for the others: top-dose activation, usual class: activators; alpha7betagal myoblasts, beta-gal FDG fluorescence, 48 h; AID 624291, 2012; actives 0.064% (n = 350,000);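 note: potency is the fitted concentration of half-maximal effect; 100% = response of the positive control SU9516; nearly all actives have a fitted effect of over 60% in size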
#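 Alpha7betagal+/- myoblasts (passage 13) were plated 16-24 hr, then exposed to compounds (1:260 dilution of DMSO stock) for 48 hours at 37C. After MPER lysis, β-galactosidase reporter activity was read as FDG fluorescence (ex 480/em 540) after 30 minutes.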
# Pin1 inh = qHTS Assay to Find Inhibitors of Pin1. actives 0.009% (n = 390,000). Peptidyl-prolyl cis-trans isomerase NIMA-interacting 1 (Homo sapiens), Q13526. Potency, µM (doses to about 115 µM), without a hit: at the highest dose activity, negative = inhibition, usual class: inhibitors. AID 504891, 2011. Pin1 FP peptide displacement, HiFluor488, 10 min; active = well fitted inhibition curve with a large enough effect in the polarisation, with a control signal flat, not every such curve was filed as active; inconclusive = small, poorly fitted or top-dose-only effect, or effect the other way, or a change in a side signal; inactive = no such curve, though single readings can be large or run the other way; the % refers to the polarisation; note: potency is the fitted concentration of half-maximal effect; % is set by controls: 0 for no effect and ±100 for the full control effect
# ClpP mod = qHTS Assay for Activators of ClpP; purified B. subtilis ClpP, FRET peptide cleavage, 20 min; Potency, µM (doses to about 57.5 µM), without a hit: top-dose activity change, negative = active; actives 1.9% (n = 340,000); active = well fitted falling curve with a large enough effect; inconclusive = small, poorly fitted or top-dose-only effect; inactive = no such curve, though single readings can be large or run the other way; note: potency is the fitted concentration of half-maximal effect; the source files actives as falling curves though it sought activators and does not explain the sign; nearly all actives have a fitted effect of over 65% in size
#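 Purified B. subtilis ClpP, 10 microg/mL final in Tris/HCl pH8 with KCl, BSA, glycerol and Tween-20, cleaved an Abz/nitrotyrosine-quenched decapeptide. Fluorescence (ex 320, em 430) was read at 0 and 20 min at room temperature. Delta was normalized to 5.8 microM ADEP and DMSO/no-enzyme controls.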
# USP2a inh = qHTS Assay for Inhibitors of Ubiquitin-specific Protease USP2a Using CHOP2 as the Reporter; Potency, µM (highest dose often 38.3 µM), for inactives: top-dose activity change, negative = inhibition, actives largely listed as inhibitors; actives 0.01% (n = 330,000); AID 463254, 2010; USP2 core, Ub-CHOP2 coupled fluorogenic reporter, 485/531;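 note: potency is the fitted concentration of half-maximal effect; plate controls were DMSO wells for no effect and full inhibition by NEM control for full effect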
# Target sequence (O75604 whole entry, looked up): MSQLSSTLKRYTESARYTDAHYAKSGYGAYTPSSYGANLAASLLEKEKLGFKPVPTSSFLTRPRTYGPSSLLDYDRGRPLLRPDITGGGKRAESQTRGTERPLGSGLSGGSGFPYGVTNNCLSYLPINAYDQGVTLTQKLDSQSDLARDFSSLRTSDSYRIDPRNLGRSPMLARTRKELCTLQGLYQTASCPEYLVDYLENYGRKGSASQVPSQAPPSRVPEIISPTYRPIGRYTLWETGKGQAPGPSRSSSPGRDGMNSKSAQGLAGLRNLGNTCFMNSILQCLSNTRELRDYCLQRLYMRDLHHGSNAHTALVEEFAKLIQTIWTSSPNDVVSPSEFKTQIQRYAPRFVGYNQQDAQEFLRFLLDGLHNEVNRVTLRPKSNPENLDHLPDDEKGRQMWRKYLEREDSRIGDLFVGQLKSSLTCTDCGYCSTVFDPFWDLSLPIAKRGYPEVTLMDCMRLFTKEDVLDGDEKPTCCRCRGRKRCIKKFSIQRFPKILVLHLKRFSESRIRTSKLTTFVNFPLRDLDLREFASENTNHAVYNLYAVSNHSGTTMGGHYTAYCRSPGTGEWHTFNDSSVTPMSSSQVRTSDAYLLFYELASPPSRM
#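 USP2 core (10nM final) preincubated 30min RT with compound in 20mM Tris-HCl pH 8.0, 2mM CaCl2, 2mM beta-mercaptoethanol, 0.05% CHAPS; 25nM Ub-CHOP2 plus 25nM reporter substrate added, fluorescence (Ex485/Em531) read after 60min.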
# IL2 activator = qHTS of IL-2 Activators; IL-2 activation reporter assay, cell-based qHTS; stimulated with anti-CD3/CD4/CD28 beads; in transgenic mouse T cells; activation, % (series mostly up to about 46 µM); actives 0.065% (n = 360,000); AID 652025, 2013; in the data active = activation above about 50%; inconclusive = mostly about 30% to 49%; note: 0% is about no effect
#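 Unstimulated transgenic mouse T cells, 750 per well, received compound and, after 60 minutes, anti-CD3/anti-CD4 bead plus anti-CD28 stimulation. EGFP and DsRed were quantified after 18 hours.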
# PKM2 act = qHTS Assay for Activators of Human Muscle isoform 2 Pyruvate Kinase; Pyruvate kinase PKM (Homo sapiens), P14618; purified PKM2, Kinase-Glo ATP luminescence, activation; response scale: 0% is enzyme alone, no compound; Potency, µM (titrated, usually from 57.5 µM), for the others: top-dose activation, most hits filed as activators; actives 0.34% (n = 260,000); note: potency is the fitted concentration of half-maximal effect; % is set by controls: 0 for no effect and ±100 for the full control effect; nearly all actives have a fitted effect of over 55% in size
#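 hPK-M2, >95% pure; 0.1 mM ADP / 0.5 mM PEP final; imidazole pH7.2 buffer w/ 7 mM MgCl2, 50 mM KCl; 1 h RT; Kinase-Glo lum. Intermediate enzyme activity for dual inhibitor/activator qHTS.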
# HeLa tox = Secondary assay for Activators of Human Pyruvate Kinase M2 isoform - Cell Titer Glo cytotoxicity assay; shares compounds with PKM2 act; HeLa viability, CellTiter-Glo ATP luminescence, 24 h; activity change, negative = cytotoxicity, % at 57.5 µM; 230 tested, under 10 active; AID 1898, 2009; note: % of control where 0% means no effect
# An asterisk follows results filed as active; ? = inconclusive; · = no result given; [ ] = dose if it differs, or a comment. Unless noted, calls come from the whole dose curve; as a rule, active = well fitted curve in the direction sought with a large enough effect; inconclusive = small, poorly fitted or top-dose-only effect, or another doubt; inactive = no such curve, though single readings can be large; an effect the other way counts as inactive or inconclusive.
SMILES,a7 integrin act,Pin1 inh,ClpP mod,USP2a inh,IL2 activator,PKM2 act,HeLa tox
CC(Sc1nnc(-c2ccco2)n1C)C(=O)Nc1nccs1 (stereo unspecified),?,2%,·,2%,0,·,·
COc1ccccc1C1CC(c2cccs2)=NN1C(=O)CCC(=O)O (stereo unspecified),3%,15%,·,-2%,-2,0%,·
COc1cc2nc(N3CCCCC3)nc(NC3CCN(C)CC3)c2cc1OC,·,·,4%,·,·,·,·
COC(=O)c1cc(=O)nc2sc(-c3cccs3)nn12,0%,8%,318%,2%,1,-1%,·
COc1ccc(Br)cc1S(=O)(=O)Nc1ncccc1C,0%,8%,-21%,-6%,0,6.3µM*,0
Cn1c2cc(C#N)sc2c2cnn(Cc3ccccc3F)c(=O)c21,·,0%,·,·,·,·,-5
CCCOc1ccc2nc(C)c(CCC)c(SC(=N)N)c2c1,-9%,6%,-4%,9%,0,-1%,·
N#CC1=C(N)Oc2cc3ccccc3cc2C1c1cccnc1 (stereo unspecified),-11%,3%,-1%,0%,-1,?,·
CC(Nc1oc(-c2ccc(COc3ccc(Cl)cc3)o2)nc1C#N)c1ccccc1 (stereo unspecified),·,3%,?,·,·,·,·
CC(C)c1cc2c(s1)c1cnn(Cc3ccccc3F)c(=O)c1n2C,·,?,·,·,·,·,?
COc1ccc(C2CC(c3ccccc3)Oc3ccc(C(C)(C)C)cc32)cc1 (stereo unspecified),·,-2%,·,·,·,·,·
CC1=C(C(=O)N2CCN(c3ccc(Cl)cc3)CC2)C2(CCC(C)CC2)OC1=O (stereo unspecified),·,-5%,-2%,·,·,·,·
COc1ccc(NC(=O)CSc2n[nH]c(-c3ccncc3)n2)c([N+](=O)[O-])c1,5%,-6%,-3%,1%,1,1%,·
CCN1C(=O)[C@H]2[C@@H](c3ccc(-c4cccc(Cl)c4)c(OC)c3)N[C@@](Cc3ccccc3)(C(=O)OC)[C@H]2C1=O,11%,25%,-2%,-1%,-5,·,·
Cc1ccc(CCC(=O)Nc2nccs2)o1,19%,-2%,-1%,3%,-1,20µM*,4
COC(=O)c1cc2ccccc2c([N+](=O)[O-])c1O,-17%,-6%,·,·,0,·,·
CCNc1nc(NCC)nc(Oc2ccc(N)cc2)n1,-9%,-3%,0%,1%,-2,2.5µM*,-2
COC(=O)c1[nH]c2ccccc2c1NS(=O)(=O)c1ccc(F)c(C)c1,5%,-7%,-11%,1%,-1,10µM*,-10
CCNc1cccc(S(=O)(=O)N2CCCN(S(=O)(=O)c3ccc4c(c3)OCCO4)CC2)c1,·,9%,·,·,·,·,·
O=C(CSc1ccc2ccccc2c1)NCCc1ccc(O)c(O)c1,-4%,0%,·,-1%,0,2.8µM*,10
O=S(=O)(c1ccc(Br)cc1)N1CCN(c2nc(-c3ccccc3)nc3ccccc23)CC1,·,-3%,-14%,·,·,·,·
COc1cc(F)c(S(=O)(=O)N2CCN(S(=O)(=O)c3ccc4c(c3)OCCO4)CC2)c(F)c1,·,7%,·,·,·,·,-8
Cc1cc2[nH]c3c(=O)n(Cc4ccccc4F)ncc3c2s1,·,-3%,·,·,·,·,-3
COCCNS(=O)(=O)c1ccc2c(c1)oc(=O)c1cc(S(=O)(=O)NCCOC)ccc12,·,·,·,2%,·,?,·
CCn1c(C)nc2cc(C(=O)N/N=C/c3ccc(O)c(O)c3O)ccc21,-70%,?,·,5%,5,3.2µM*,2
CCCCN(CCCC)c1ccc(Cn2ccc3ccccc32)cc1,·,·,-4%,·,·,·,·
